Compound activity (PubChem BioAssay)
Eya2 inh: inhibitors of human Eya2 phosphatase activity; Potency, µM (doses to about 76.9 µM), inactives show at the highest dose activity, negative = inhibition, actives largely listed as inhibitors; AID 488837; recombinant Eya2, OMFP fluorescence dephosphorylation (OMFP is methylfluorescein phosphate); 0.006% of 330,000 active; also: potency is read from the fitted curve at half-maximal effect
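Eya2 (0.2 uM) preincubated 10 min at ambient with compound, then OMFP substrate added at 50 uM; 10 min reaction in 50 mM HEPES pH 7.5, 50 mM NaCl, 5 uM MgCl2, 0.05% BSA, 1 mM DTT. Fluorescence read at Ex 485/Em 525 nm.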
PI4K2A inh: inhibitors of human PI4K2A. Q9BTU6. purified PI4K2A, ADP-Glo luminescence, 1 h; active compounds read low. activity change, negative = inhibition, % at 76.9 µM. 0.13% of 420,000 active; in the data active = activity change below about -50%; inconclusive = mostly about -30% to -49%;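 also: -100% = wells without enzyme as full effect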
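ADP-Glo luminescence measured ADP generated by PI4K2A enzyme (4 ug/mL before mixing) with 1.2 mM PI substrate (pre-mix) and 300 microM ATP (pre-mix). Tris pH7.5 buffer with MgCl2, Triton X-100; 1 h reaction at ambient temperature.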
RGS4 inhibitor: blocks human RGS4-accelerated GTP hydrolysis; 0.039% of 390,000 active; Potency, µM (top dose mostly 114 µM), for the others: at the top dose activity change, negative = inhibition, most hits filed as inhibitors; Transcreener GDP fluorescence polarization, RGS4-accelerated GTP hydrolysis; also: potency is read from the fitted curve at half-maximal effect; nearly all actives have a fitted effect of over 75% in size
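MLSMR compounds (23 nl, pin-transferred) preincubated 10 min at room temperature with a 500nM (2x) first reagent, then RGS4 at 900nM (2x) plus Transcreener GDP mix added; fluorescence polarization (620/688 nm) read before and after 90 min at 30 °C.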
Six1-Eya2 inh: inhibitors of human Six1/Eya2 interaction; activity change, % (concentration not given with the values); AlphaScreen GST-Six1/His-Eya2 binding, biochemical; active compounds read low; 0.56% of 360,000 active; in the data active = activity change below about -65%; inconclusive = mostly about -30% to -63%
Target sequence (O00167 whole entry, looked up): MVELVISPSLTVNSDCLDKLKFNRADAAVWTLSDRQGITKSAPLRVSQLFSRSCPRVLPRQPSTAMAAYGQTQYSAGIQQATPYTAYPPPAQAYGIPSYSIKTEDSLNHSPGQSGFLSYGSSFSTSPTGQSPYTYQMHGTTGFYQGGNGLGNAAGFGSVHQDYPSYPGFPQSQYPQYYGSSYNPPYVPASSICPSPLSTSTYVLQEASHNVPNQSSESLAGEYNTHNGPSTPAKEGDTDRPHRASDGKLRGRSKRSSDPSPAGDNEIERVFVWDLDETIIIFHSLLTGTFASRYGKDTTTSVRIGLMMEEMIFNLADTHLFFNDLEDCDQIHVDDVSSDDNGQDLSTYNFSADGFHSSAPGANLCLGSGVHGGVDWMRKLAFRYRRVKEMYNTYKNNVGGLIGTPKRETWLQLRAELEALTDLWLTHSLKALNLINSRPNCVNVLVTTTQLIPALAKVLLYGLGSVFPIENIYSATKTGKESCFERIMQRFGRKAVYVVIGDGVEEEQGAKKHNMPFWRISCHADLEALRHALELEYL
Target sequence (Q15475 whole entry, looked up): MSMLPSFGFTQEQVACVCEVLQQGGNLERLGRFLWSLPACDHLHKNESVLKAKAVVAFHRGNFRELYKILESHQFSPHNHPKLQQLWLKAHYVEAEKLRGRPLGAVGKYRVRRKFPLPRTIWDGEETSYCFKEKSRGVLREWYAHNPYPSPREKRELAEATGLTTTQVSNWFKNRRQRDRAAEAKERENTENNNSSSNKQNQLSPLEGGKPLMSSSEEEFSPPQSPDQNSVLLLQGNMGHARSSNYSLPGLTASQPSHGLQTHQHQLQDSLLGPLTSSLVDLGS
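Compounds are tested against tagged Six1 and Eya2 proteins bridged by glutathione donor and nickel acceptor beads; after a one-hour incubation at 37 °C without light, AlphaScreen emission is recorded.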
CtBP-E1A inh: inhibitors of CtBP/E1A interaction; AlphaScreen GST-E1A/His-CtBP binding, 1536-well; active compounds read low; activity change, % (test concentration not listed); 0.49% of 340,000 active; AID 651724; in the data active = activity change below about -65%; inconclusive = mostly about -30% to -63%
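Steps: dispense buffer (Tris pH 8.0, NaCl 300 mM, TCEP 1 mM, BSA, Tween 20); add 5X protein mix (GST-E1A, His-CtBP, 125 nM each); pin 23 nL compound; 2 h at 37 °C, dark; add 5X beads (50 ug/mL); 1 h; read.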
USP2a inh: inhibitors of human ubiquitin-specific protease USP2a. USP2 core, Ub-CHOP2 coupled fluorogenic reporter, 485/531. Potency, µM (series often up to 38.3 µM), inactives show top-dose activity change, negative = inhibition, usual class: inhibitors. 0.01% of 330,000 active. AID 463254;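 also: potency is read from the fitted curve at half-maximal effect; plate controls were DMSO wells for no effect and full inhibition by NEM control for full effect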
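Deubiquitinase activity read as fluorescence (485/531 nm) after Ub-CHOP2 cleavage activates the enterokinase reporter on its substrate; USP2 core 10nM, Ub-CHOP2 and substrate 25nM each, 30min compound preincubation then 60min RT; data normalized to NEM, curves fitted.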
Active calls of the source: *; u = inconclusive; x = not tested or not shown; ! = a repeat was not active; [ ] = another dose, or the depositor's remark. Shown are actives, neighbours in structure and some others; about 0.72% of the full set was active somewhere. Unless noted, calls follow the shape of the dose curve; as a rule, active = well fitted curve in the direction sought with a large enough effect; inconclusive = small, poorly fitted or top-dose-only effect, or another doubt; inactive = no such curve, though single readings can be large; an effect the other way counts as inactive or inconclusive. Unless noted, % is scaled to controls: 0 for no effect and ±100 for the full control effect.

SMILES | Eya2 inh | PI4K2A inh | RGS4 inhibitor | Six1-Eya2 inh | CtBP-E1A inh | USP2a inh
COc1cc(C=NO)nc(-c2ccccn2)c1 | x | u | -14.4% | -92.2* | 2.9 | x
CCOc1ccc(CCNC(=O)CCN2N=C(c3ccc(OC)cc3)CCC2=O)cc1OCC | x | -9.6 | 5.1% | x | x | x
COC(=O)c1ccccc1NC(=O)N1CCC(n2c(C)nc3cccnc32)CC1 | x | 2.3 | 10.0% | x | x | x
Cc1cc(NC(c2ccc(Cl)cc2)c2ccc3cccnc3c2O)no1 (stereo unspecified) | 8.9% | 6.3 | 6.9% | -65.5* | u | -11.8%
COCCCNC(=O)c1ccc(-n2c(-c3ccccc3)cc3c2CCC(C)C3)cc1 (stereo unspecified) | x | 5.2 | -1.3% | x | x | x
Cc1sc2ncnc(N/N=C/c3ccccc3O)c2c1C | -18.8% | -1.8 | 11.1% | -86.1* | -87.6* | 0.4%
OCc1cn(Cc2ccc(O)c3ncccc23)cn1 | 0.0% | x | x | x | x | 0.5%
CCOc1ccc(-c2cn3c(n2)sc2cc(C(=O)NCCCc4ccccc4)ccc23)cc1 | x | -2.3 | 3.0% | x | x | x
CCCc1cc(=O)[nH]c2nnc(SCCC(C)C)n12 | x | 2.0 | -28.1% | x | x | x
CN1CCN(CCCN2c3ccccc3Sc3ccc(C(F)(F)F)cc32)CC1 | -4.5% | -2.9 | 18.9µM*! | -15.3 | 15.2 | -1.5%
O=C1CSC(=S)N1N=Cc1ccccc1O | x | -8.2 | u | -90.2* | -1.9 | x
CC(C)c1ccc(CNc2ccc(N3CCOCC3)cc2)cc1 | -10.7% | -24.6 | u | -71.8* | -67.1* | 1.4%
O=C1CSC(=S)N1/N=C/c1ccc(Cl)c([N+](=O)[O-])c1 | -5.1% | x | x | x | x | -4.9%
O=C(Oc1c(CN2CCOCC2)cc(Cl)c2cccnc12)c1ccccc1F | 12.9% | -15.1 | -18.0% | -90.8* | -91.4* | 1.0%
Cc1cccc(NC(=O)COC(=O)c2cccc3c2C(=O)c2ccccc2C3=O)c1C | -5.2% | -0.1 | 4.1% | -65.1* | -5.6 | 3.1%
COc1cn(CC(=O)Nc2ccc(C)cc2)c(CN2CCCCC2)cc1=O | x | 6.8 | -4.1% | x | x | x
COc1c(O)c(=O)n2c3ccccc3c3ccnc1c32 | -28.3% | -2.1 | -4.2% | -77.0* | -82.5* | -3.5%
COc1ccc(S(=O)(=O)NCCc2sc(C)nc2C)cc1F | x | 8.7 | u | x | x | x
NNC(=O)CSc1cccc2cccnc12 | -9.1% | 2.2 | 7.4% | -6.5 | 9.4 | -5.6%
O=S(=O)(O)c1cc(O)c(N=Nc2ccc(O)cc2O)c2ccccc12 | x | u | -47.1% | -83.5* | -93.5* | x
Cc1ccccc1CN1C(=O)c2ccccc2S(=O)c2ccc(C(=O)NCc3ccc4c(c3)OCO4)cc21 (stereo unspecified) | x | 3.2 | 2.1% | x | x | x
COc1cccc(/C=N/NC(=O)CNC(=O)C2COc3ccccc3O2)c1O (stereo unspecified) | 0.3% | 3.5 | 9.3%[11.4 µM] | u | -83.1* | -0.9%
O=C(NN=Cc1ccccc1O)C1CC1 | x | -0.4 | 5.8% | u | u | x
CCOc1cc(CNc2ccc3c(c2)OCCO3)cc(Br)c1OCC | -18.1% | -6.6 | -10.8% | -66.6* | u | 2.3%
Nc1c(Br)cc(Br)c2c1C(=O)c1c(cccc1S(=O)(=O)O)C2=O | x | -3.9 | 18.3% | u | -73.6* | x
SMILES | Eya2 inh | PI4K2A inh | RGS4 inhibitor | Six1-Eya2 inh | CtBP-E1A inh | USP2a inh
NC(=O)C1(N2CCCCC2)CCN(CCCN2c3ccccc3CCc3ccc(Cl)cc32)CC1 | x | 3.0 | x | x | x | x
Cc1ccc(CN2CCN(/N=C/C=C/c3ccccc3[N+](=O)[O-])CC2)cc1 | -9.9% | 2.6 | -11.5% | u | -75.8* | 1.2%
C(=N\Nc1nncc2ccccc12)/c1ccccn1 | 6.8% | -11.7 | 12.9% | -74.5* | -95.5* | 0.1%
CCCCN1CC[C@@H](C)Oc2cc(Br)ccc2S1(=O)=O | x | -1.1 | x | x | x | x
NNC(=O)c1ccc2nc(-c3ccc(Br)cc3)cn2c1 | -19.2% | -14.1 | -21.5% | -12.5 | -2.2 | 1.6%
COc1ccc(N=Nc2ccc(O)c3ncccc23)cc1 | 8.6% | -1.5 | -39.5% | -86.1* | x | 2.0%
COc1ccc(C)cc1N=Nc1ccc(O)c2ncccc12 | 2.2% | -20.2 | -5.9% | -94.9* | x | 1.9%
Cc1nc(-[n+]2nc(-c3ccncc3)nn2-c2ccccc2)sc1C | x | -73.2* | x | -91.2* | -87.9* | x
O=C(N/N=C/c1cn(-c2cccs2)nc1-c1ccccc1)c1ccccc1Br | 2.9% | 3.3 | -10.9% | -14.1 | -27.1 | 0.3%
Cc1nn(C)cc1S(=O)(=O)NCc1ccc2c(c1)OCO2 | -2.7% | 8.0 | 8.5% | 2.8 | 4.7 | -0.4%
COCCNC(=O)CCC(=O)NNc1nc2ccccc2c2nc(-c3ccccc3)nn12 | 3.3% | -7.6 | 3.9% | -67.0* | -17.2 | 13.3%
Cc1c(C(=O)NNC(=S)Nc2cccc(Cl)c2)nnn1-c1ccccc1 | 2.0% | 0.1 | -37.1% | -85.3* | -1.8 | 1.5%
Cc1oc(-c2cccc(Cl)c2)nc1CN1CCC(C(=O)NCc2ccc(F)cc2)CC1 | x | 1.6 | -8.9% | x | x | x
C/C(=N\NC(=O)c1cc(C)nc2ccccc12)c1ccccn1 | -11.0% | 6.3 | 13.6% | -89.3* | -92.1* | -0.1%
O=S(=O)(c1ccccc1)c1nnn2c1nc(Nc1ccccc1)c1cc(Cl)ccc12 | x | -4.5 | -10.9% | x | x | x
Oc1ccc(CNc2ccc(F)cc2)c2cccnc12 | 17.3% | -4.2 | u | -89.8* | -90.5* | -1.9%
CCn1cc(C(=O)O)c(=O)c2cc(F)c(N/N=C/c3ccccc3)cc21 | -5.1% | -1.3 | 21.5% | u | -73.9* | 4.6%
Cc1sccc1Br | x | 1.7 | x | x | x | x
